{
  "source": "PubChem BioAssay",
  "note": "Some of the results follow. Active and inactive are the calls of the source. How the calls were made is not given here.",
  "data": [
    {"assay": "Brca1-Bard1 BiLC signal decrease – luminescence, single concentration, counter-screen for Mdm2/MdmX interaction inhibitor project, confirmation (AID 504668)", "details": "Brca1/Bard1 bimolecular luciferase complementation counterscreen, at 8 µM, hits give high values", "values": [
      {"smiles": "CCCCCCCCCCOC(=O)Cn1c(COc2cccc(OC)c2)[n+](C)c2ccccc21", "inhibition": "31.2% (active)"},
      {"smiles": "CCCCNC(=O)C(C)N(CCN(C)C)C(=O)CCCCCN1C(=O)NC(c2ccc(Cl)cc2)C(C(=O)OCc2ccccc2)=C1C", "note": "(centres undefined)", "inhibition": "27.8% (active)"},
      {"smiles": "CCc1ccc(CNC(=O)C2CCN(c3nnc(C)c4c(C)n(-c5ccc(C)cc5)nc34)CC2)cc1", "inhibition": "23.7% (active)"},
      {"smiles": "COc1cccc(-c2sc3ccc(OC)cc3c2-c2ccc(OCCN3CCCCC3)cc2)c1", "inhibition": "32.7% (active)"}
    ]},
    {"assay": "fluorescence interference of Apaf-1 inhibitor hits, dose response, artefact control for Apaf-1 inhibitor project (AID 588538)", "details": "fluorescence interference counterscreen, Apaf-1 assay format", "values": [
      {"smiles": "CCCCCCCCCCOC(=O)Cn1c(COc2cccc(OC)c2)[n+](C)c2ccccc21", "IC50": "> 100 µM (inactive)"},
      {"smiles": "CC(C)CC[n+]1ccn(C2=C([O-])c3ccccc3C(=O)/C2=N\\S(=O)(=O)c2ccccc2)c1", "IC50": "> 100 µM (inactive)"},
      {"smiles": "Cc1[nH]n(-c2ccccc2)c(=O)c1/C=N/NC(=O)c1ccoc1C", "IC50": "> 100 µM (inactive)"},
      {"smiles": "COc1ccc(C(CNC(=O)c2ccc(S(=O)(=O)Nc3ccccc3F)cc2)N(C)C)cc1", "note": "(centres undefined)", "IC50": "> 100 µM (inactive)"},
      {"smiles": "CCCCCCc1cc2cc(-c3nnc(-c4ccccc4)o3)c(=O)oc2cc1O", "IC50": "> 100 µM (inactive)"},
      {"smiles": "COc1ccc(S(=O)(=O)/N=C2\\C=C(NS(=O)(=O)c3ccccc3)C(=O)c3ccccc32)cc1", "IC50": "> 100 µM (inactive)"},
      {"smiles": "O=C(CCCN1CCc2[nH]c3ccc(F)cc3c2C1)c1ccc(F)cc1", "IC50": "> 100 µM (inactive)"},
      {"smiles": "O=C1NNC(c2ccccc2)=N/C1=C\\c1ccc(Cl)cc1", "IC50": "> 100 µM (inactive)"},
      {"smiles": "CN(C)S(=O)(=O)c1ccc2oc(SCC(=O)Nc3ccccc3F)nc2c1", "IC50": "> 100 µM (inactive)"},
      {"smiles": "C#CCOCCOCCOCCNc1nc(N2CCN(C(=O)CCCCCCCCCCNC(=O)Cn3cc(CCCCCN)nn3)CC2)nc(N2CCN(C(=O)CCCCCCCCCCNC(=O)[C@H](CO)n3cc(CCCSC)nn3)CC2)n1", "IC50": "> 100 µM (inactive)"}
    ]}
  ]
}
